NSD2 HMT inh – NSD2 (human) methyltransferase inhibition; O96028; NSD2 peptide methylation, AlphaScreen, 120 min; inhibition, % at 12.5 µM; 0.54% of 310,000 active; AID 743445; in the data active = inhibition above about 50%
CASP6 VEID inh – blocks human caspase-6 cleavage activity | P55212 | purified caspase-6, Z-VEID-R110 cleavage fluorescence | inhibition, % at 12.5 µM | 0.53% of 350,000 active;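 active = mean inhibition across replicates at least about 35%, with every replicate also reaching that limit, limit read from the data; inconclusive = only one of the two criteria met; inactive = neither criterion met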;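 note: 0% = median of neutral control wells and 100% = no fluorescence left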
RAD52 anneal inh – RAD52 (human) annealing inhibition; P43351; AID 651710; recombinant RAD52 DNA annealing, FRET fluorescence; inhibition, % at 18.7 µM; 0.46% of 360,000 active;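 active = every replicate showing at least 50% inhibition; inconclusive = mean inhibition at least 50% but not in every replicate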
N-glyco inh – blocks N-linked glycosylation in D54 reporter cells; D54 ERlucT glycosylation luciferase reporter, 24 h; percent of 100 nM tunicamycin response; reporter increase, % at 12.5 µM; 0.23% of 360,000 active;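 active = mean luciferase reporter signal, scaled so untreated is 0 and the glycosylation-blocking control 100, at or above a set limit in every replicate; inconclusive = mean reaches the limit but not every replicate does; inactive = mean below the limit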;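 note: luciferase carries N-glycosylation sites so blocking glycosylation raises the light; 0% = median of neutral control wells and 100% = median of 100 nM tunicamycin wells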
RAD54 inh – RAD54 (human) branch migration inhibition; Q92698; inhibition, % at 10.4 µM; AID 602329; 0.14% of 360,000 active; RAD54 Holliday junction branch migration, FAM/BHQ fluorescence;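 active = mean normalized replicate activity at least 40 and at least half of replicates scoring 40 or more; inconclusive = only one of the two criteria met; inactive = mean below 40 and under half of replicates reaching 40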;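 note: 0% = median of neutral control wells and 100% = median of positive control wells; inhibitors cause a drop in the FAM fluorescence signal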
RAD52 DNA ctr – DNA binding artifact in RAD52 counter-screen. shares compounds with RAD52 anneal inh. Salmon sperm DNA/acridine orange FP displacement. AC50, µM. 8% of 1,000 active. AID 652128;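 active = fitted half-maximal concentration for signal loss at or below twice the highest dose tested, in every separate run, actives reach about 64 µM in these data; inconclusive = runs disagree, or flat partial signal loss, or poor fit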
Numbers without * were called inactive; i = inactive; ? = inconclusive; . = not tested or not shown. The list is not random: actives were taken first. Their share in the collection is about 1.2%.

SMILES | NSD2 HMT inh | CASP6 VEID inh | RAD52 anneal inh | N-glyco inh | RAD54 inh | RAD52 DNA ctr
CCCNC(=O)N1CC2(CCN(Cc3nccs3)CC2)c2c([nH]c3cc(OC)ccc23)[C@H]1CO | . | -2 | -5 | . | . | .
CCCNC(=O)C[C@H]1C[C@@H]2c3cc(NC(=O)C4CCC4)ccc3O[C@@H]2[C@H](CO)O1 | . | -1 | -8 | . | -9 | .
C[C@H](CO)N1C[C@H](C)[C@H](CN(C)C(=O)Cc2ccccc2)Oc2ncc(C#Cc3ccccc3F)cc2C1=O | . | 3 | 19 | . | -2 | .
O=C(C[C@@H]1CC[C@H](NC(=O)C2CC2)[C@H](CO)O1)NCCCN1CCOCC1 | . | -4 | -12 | . | -2 | .
CC(CCC(=O)NN)C1CCC2C3CCC4CC(O)CCC4(C)C3CCC12C (stereo not given) | . | 1 | -7 | -2 | . | .
Cc1sc2nc(CN3CCCCC3)nc(Nc3ccc4c(c3)OCCO4)c2c1C | 14 | 2 | 72* | 1 | . | i
Cc1cc(N2CCOCC2)nc2ccc(NC(=S)NC(C)C)cc12 | -2 | 21 | 53* | 3 | 8 | i
C[N+](C)(C)CC(=O)N/N=C/c1c2ccccc2cc2ccccc12 | -3 | -12 | 94* | 5 | 92* | 55µM*
COCC(=O)Nc1ccc2c(c1)C(=O)N(C)C[C@H](OC)[C@@H](C)CN(C(=O)c1cccnc1)[C@H](C)CO2 | . | -1 | -4 | . | 1 | .
CCN(CC)CCn1c(=N)n(CC(=O)c2ccc(Br)s2)c2ccccc21 | . | -8 | 51* | -2 | 17 | i
CNC[C@@H]1Oc2ccc(NC(=O)Nc3ccc(F)cc3)cc2C(=O)N([C@@H](C)CO)C[C@H]1C | . | -1 | -10 | . | -1 | .
CN(C)CCCN(C(=O)CCOc1ccccc1)c1nc2c(F)cccc2s1 | . | -5 | 96* | -9 | . | i
CC(C)NC(=O)Nc1ccc2c(c1)CC(=O)N([C@@H](C)CO)C[C@H](C)[C@@H](CN(C)Cc1ccc(Oc3ccccc3)cc1)O2 | . | -1 | 10 | . | -8 | .
O=C1CCCCC1 | . | 1 | 91* | -1 | -4 | i
NCCCC[C@H](NC(=O)C1CCNCC1)c1nnc([C@@H](N)Cc2ccc(O)cc2)o1 | . | -159 | 74* | 3 | 11 | i
O=C(Nc1ccc(CN2CCOCC2)cc1)c1ccc(-c2ccc(Br)cc2)o1 | -5 | 2 | 51* | 3 | 2 | i
CCN(CC)CCNC(=O)C(=O)NCC1OCCN1S(=O)(=O)c1cccs1 (stereo not given) | 9 | -158 | 54* | -1 | -7 | i
Cc1noc(C)c1NC(=O)N(C)C[C@@H]1Oc2c(NC(=O)C3CCOCC3)cccc2C(=O)N([C@@H](C)CO)C[C@H]1C | . | 3 | 11 | . | -2 | .
O=C1NC(c2cccc3ccccc23)Nc2ccccc21 (stereo not given) | 2 | 0 | -12 | 20 | . | .
O=S(=O)(c1ccc(F)cc1)N1CCCCN2[C@H](C1)[C@H](c1ccc(-c3ccccc3F)cc1)[C@@H]2CO | . | -1 | 13 | . | 4 | .
CCC(C)(C)c1ccc(OCCCC[n+]2cccc(C)c2)c(C(C)(C)CC)c1 | 6 | -108 | 76* | 13 | . | i
C[C@@H]1CN([C@@H](C)CO)C(=O)Cc2cc(NC(=O)CCC(F)(F)F)ccc2O[C@H]1CN(C)Cc1ccc(C(F)(F)F)cc1 | . | 1 | -10 | . | -7 | .
CN(C)CCOc1ccc2c(c1)C(=O)C(=Cc1ncc([N+](=O)[O-])n1C)C2 | 10 | -27 | 88* | -19 | 62* | i
CCN1CCCC1CNC(=O)c1cc(N)ccc1OC (stereo not given) | 2 | -56 | 90* | -2 | 32 | i
CCOC(=O)c1c(-c2ccccc2)oc2ccc(OCC(O)CNCCN(C)C)cc12 (stereo not given) | 7 | -207 | 83* | -6 | 38 | i
C[C@H](CO)N1C[C@H](C)[C@@H](CN(C)C(=O)Nc2ccccc2)Oc2ccc(NC(=O)Nc3ccc(C(F)(F)F)cc3)cc2CC1=O | . | -1 | 1 | . | 0 | .
COc1cc(NC(=O)c2ccc(N3CC4CC(C3)c3cccc(=O)n3C4)c(NC(=O)c3ccncc3)c2)cc(OC)c1OC (stereo not given) | 7 | 5 | 85* | 8 | 2 | i
CCCCN(CC)CCNC(=O)c1cc2c(=O)[nH]c3ccccc3c2s1 | 33 | -3 | -11 | 1 | 47 | .
CN(C)CCCNc1oc(/C=C/c2cccs2)nc1S(=O)(=O)c1ccccc1 | -14 | -47 | 52* | -5 | 5 | i
C[C@@H](c1ccccc1)N1C[C@H](COCc2ccccc2)Oc2cc(N3CC[C@H](N(C)C)C3)ccc2S1(=O)=O | . | -1 | 52* | . | . | i
